From PubChem BioAssay
AI-2 QS modul = modulates the Vibrio harveyi AI-2 quorum sensing system. 300,000 compounds, 0.4% hits. activity change, % at 7.5 µM. AID 2094. Vibrio harveyi JMH597 AI-2 luminescence/OD600 ratio, 9 h; hits give low values; strain lacks LuxN and CqsS sensors; 0 = neutral-control median; in the data active = activity change below about -75%, passing the limit was not always enough;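 note: luminescence divided by OD600 gain over 9 h not by final OD600 alone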
HIF activator = HIF pathway transcriptional activation; U2OS HRE-luciferase reporter, luminescence; normalized: DMSO 0%, desferrioxamine 100%; activation, % at 7.5 µM (by protocol); 300,000 compounds, 0.32% hits; AID 1910;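 active = mean activation of at least 10% of the iron chelator positive control signal, with at least half of replicates also reaching 10%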
VLA-4 inh = inhibition in a human VLA-4 binding assay. P13612. VLA-4 expressing cells, ligand binding flow cytometry. inhibition, % (about 7 µM as worked out from the volumes in the protocol). 330,000 compounds, 0.2% hits. AID 2557; in the data active = inhibition above about 50%
Target sequence (P13612 whole entry, looked up): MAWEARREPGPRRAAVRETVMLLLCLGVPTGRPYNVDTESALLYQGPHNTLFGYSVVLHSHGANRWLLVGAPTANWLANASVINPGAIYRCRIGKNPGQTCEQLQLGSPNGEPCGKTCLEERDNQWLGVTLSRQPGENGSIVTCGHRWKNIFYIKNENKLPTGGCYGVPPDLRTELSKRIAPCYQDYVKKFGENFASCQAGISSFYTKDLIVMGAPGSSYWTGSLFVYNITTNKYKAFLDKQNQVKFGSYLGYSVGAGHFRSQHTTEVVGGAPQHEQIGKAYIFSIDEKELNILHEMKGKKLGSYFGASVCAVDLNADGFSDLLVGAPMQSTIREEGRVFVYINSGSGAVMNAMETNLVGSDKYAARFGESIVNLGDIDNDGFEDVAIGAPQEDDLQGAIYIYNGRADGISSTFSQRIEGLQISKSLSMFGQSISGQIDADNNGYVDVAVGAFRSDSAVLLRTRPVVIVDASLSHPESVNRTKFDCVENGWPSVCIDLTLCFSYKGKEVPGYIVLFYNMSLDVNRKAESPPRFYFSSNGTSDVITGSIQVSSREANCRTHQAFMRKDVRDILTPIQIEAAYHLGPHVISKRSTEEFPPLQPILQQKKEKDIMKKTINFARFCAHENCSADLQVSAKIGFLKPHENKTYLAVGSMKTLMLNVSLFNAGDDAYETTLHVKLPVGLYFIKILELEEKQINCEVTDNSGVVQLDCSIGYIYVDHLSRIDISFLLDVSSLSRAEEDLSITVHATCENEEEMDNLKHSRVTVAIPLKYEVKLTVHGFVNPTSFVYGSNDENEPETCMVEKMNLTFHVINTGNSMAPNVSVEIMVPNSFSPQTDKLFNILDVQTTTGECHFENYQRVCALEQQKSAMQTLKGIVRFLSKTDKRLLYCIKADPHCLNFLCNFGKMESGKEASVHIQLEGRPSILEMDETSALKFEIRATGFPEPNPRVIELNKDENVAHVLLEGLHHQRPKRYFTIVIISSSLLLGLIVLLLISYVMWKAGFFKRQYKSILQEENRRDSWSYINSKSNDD
Platelet DG rel = modulates dense granule release in human platelets. 300,000 compounds, 0.22% hits. AID 1663. human platelet-rich plasma, SFLLRN dense granule ATP release, luminescence. inhibition, %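 (compounds screened at 7.5 µM in platelet-rich plasma)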;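 active = mean replicate score, as percent of positive control, at or above 50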
CHT inh = inhibitors of human choline transporter CHT; Q9GZV3; CHT-expressing cells, membrane potential dye, choline response; hits give low values; B-score at 10 µM; 310,000 compounds, 0.86% hits; AID 488975;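 active = B-score over 3 SD under the library average, and starting fluorescence ratio not unusually high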;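 note: choline stimulus applied at its EC90 after an EC20 pre-addition; B-score computed on integrated fluorescence ratio after choline addition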
CHT PAM = allosteric activators of human choline transporter CHT; Q9GZV3; CHT-expressing cells, membrane potential dye, choline EC20; hits give high values; LV-AA mutant CHT in HEK293 cells; B-score at 10 µM; 310,000 compounds, 0.49% hits;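 active = initial fluorescence not abnormally high and integrated response B-score, plate-corrected, over 3 SD above library mean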
CHT inh conf = confirmation of human choline transporter CHT inhibitors; CHT activity remaining % of control (hits give low values), % at 10 µM; AID 493221; 2,400 compounds, 70% hits; shares compounds with CHT inh; CHT-expressing cells, choline membrane potential dye; LV-to-AA substituted CHT, HEK293 cells;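 active = choline transporter activity left, mean of duplicates at 10 µM, below buffer-only control mean minus 3 SD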;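 note: depolarization triggered by choline at its EC90 following an EC20 pre-addition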
HEK293 MPD ctr = CHT inhibitor counter-screen hit in parental HEK293 cells. AID 493222. membrane potential ratio readout (active if shifted either direction beyond buffer ±3SD; no single direction) at 10 µM. membrane potential dye, choline response; active = decrease or increase beyond buffer ±3SD. shares compounds with CHT inh. 2,400 compounds, 4% hits;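 note: parental cells lack the transporter so any hit is non-specific; ratio is peak minus trough fluorescence over baseline after EC90 choline challenge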
Hits are given with their value; 0 = inactive; - = not tested or not shown. Shown are actives, neighbours in structure and some others; about 2.2% of the full set was active somewhere.

SMILES	AI-2 QS modul	HIF activator	VLA-4 inh	Platelet DG rel	CHT inh	CHT PAM	CHT inh conf	HEK293 MPD ctr
Cc1cc(S(=O)(=O)Nc2ccc(C(=O)NCCCN3CCCC3=O)cc2)ccc1F	0	0	0	0	0	0	-	-
C[C@H]1CN=C2N(CCNC(=O)CCC3CCCCC3)[C@H](Cc3ccc(O)cc3)CN21	0	0	0	0	0	0	-	-
COc1cccc(N2CCN(C(=O)CC(C)(C)CC3=NS(=O)(=O)c4ccccc4N3)CC2)c1	0	0	0	0	-5.5	0	0	0
CCc1c(O)nc(SCc2ccccc2)n(C(C)CC)c1=O (stereo not drawn)	0	0	0	0	-5.17	0	0	0
CCOC(=O)N1CCN(C(=O)c2ccc3nc(SCc4ccc(F)cc4)n(C)c3c2)CC1	0	0	0	0	-4.94	0	0	0
O=C(c1nc2ccc(Cl)cn2c1CNCCc1cnccn1)N1CCCCCCC1	0	0	0	0	0	0	-	-
CCCCC[C@H](O)/C=C/[C@@H]1[C@@H](C/C=C\CCCC(=O)O)[C@@H](O)C[C@H]1O	0	0	0	0	-5.9	0	33%	0
CCCCOC(=O)n1c(SCC(=O)N(CC)CC)nc2ccccc21	0	0	0	0	-5.2	0	0	0
CCOCCCN(C)C1CCN(C(=O)c2oc3ccccc3c2NC(=O)c2cccc([N+](=O)[O-])c2)CC1	0	0	0	0	-6.3	0	38%	4.3
O=C(NCCn1cccn1)c1ccc(OC2CCN(C(=O)C3CC3)CC2)cc1	0	0	0	0	-10.5	0	0	0
CC(=O)NC(CC(=O)OCC(=O)c1ccc(NC(=O)CC(C)C)cc1)c1ccccc1 (stereo not drawn)	-	-	0	-	-	-	-	-
CCC(=O)N1CCc2cc(S(=O)(=O)N3CCN(c4ccccc4Cl)CC3)ccc21	0	0	0	0	0	0	-	-
CC(C)CNC(=S)N(CCCO)Cc1cc2cc3c(cc2[nH]c1=O)OCO3	-	0	0	0	0	0	-	-
O=C(NCC(c1ccco1)N1CCCCC1)c1cccc(NS(=O)(=O)c2ccc(Br)cc2)c1 (stereo not drawn)	0	0	0	0	-11.1	0	36.5%	0
CCS(=O)(=O)N1Cc2ccccc2CC1C(=O)N(C)CC(=O)Nc1ccc(F)c(F)c1F (stereo not drawn)	0	0	0	0	0	0	-	-
N#Cc1c(Cl)cccc1Oc1ccc(S(=O)(=O)Nc2ccccc2)cc1	0	0	0	0	0	0	-	-
Cc1ccc(-c2csc(NC(=O)c3ccc(Br)cc3)c2C(=O)O)cc1	0	0	0	0	-5.3	0	51%	0
CCOC(=O)CN1C(=O)S/C(=C/c2ccc(O)c([N+](=O)[O-])c2)C1=O	0	0	0	0	-5.46	0	0	0
Cc1[nH]c2ccccc2c1-c1csc(NC(=O)CSCCO)n1	0	0	0	0	0	0	-	-
O=C(/C=C/c1ccoc1)c1ccccc1O	0	0	0	0	0	0	-	-
CC[C@@H]1C=C(C(=O)O)[C@H](c2ccc(Cl)cc2)N1S(=O)(=O)c1ccc(C)cc1	-	-	0	-	-	-	-	-
O=C(CC1Nc2cccc3cccc(c23)NC1=O)Nc1ccc(F)cc1 (stereo not drawn)	0	0	0	0	-5.1	0	0	0
Cc1ccccc1C(=O)OC(C)CN1CCN(C)CC1 (stereo not drawn)	0	0	0	0	-6.1	0	46%	0
CC(=O)c1cccc(NC(=O)NCCc2c[nH]c3ccccc23)c1	0	0	0	0	0	0	-	-
Cc1cccc(CC(=O)N2CCC(n3nccc3NC(=O)C3CC3)CC2)c1	0	0	0	0	0	0	-	-
SMILES	AI-2 QS modul	HIF activator	VLA-4 inh	Platelet DG rel	CHT inh	CHT PAM	CHT inh conf	HEK293 MPD ctr
O=C(c1c(O)c2ccccc2oc1=O)C1CCCCC1	0	0	0	0	-7.5	0	58%	0
O=[N+]([O-])c1ccc(/C=N/Nc2ncccc2[N+](=O)[O-])s1	0	0	0	0	0	0	-	-
CC(C)Cn1c(=O)c2c(nc3n2CCCN3CCc2ccccc2)n(C)c1=O	0	0	0	0	-5.4	0	62%	0
Oc1c(Br)cc(Br)cc1C=Nc1cccnc1	0	0	0	0	-7.8	0	62%	0
COc1ccc(/C=C2/SC(=O)N(CCC(=O)Nc3ccccc3C(=O)O)C2=S)cc1	0	0	0	0	0	0	-	-
COc1cccc(OCc2cc(C(=O)NCCN3CCCCC3CO)no2)c1 (stereo not drawn)	0	0	0	0	0	0	-	-
COc1ccc(S(=O)(=O)N/N=c2\oc3c(OC)cccc3cc2S(=O)(=O)c2ccc(C)cc2)cc1OC	0	0	0	0	0	0	-	-
O=[N+]([O-])c1cc(C(F)(F)F)cc([N+](=O)[O-])c1N1CCCNCC1	0	0	0	0	-8.8	0	16%	0
CSc1nc(Nc2ccc(Cl)cc2)c(C#N)c(=O)[nH]1	0	0	0	0	-6.1	0	0	0
Cc1cc(OCc2cc(C(=O)NCCN3CCCCC3CO)no2)cc(C)c1Cl (stereo not drawn)	0	0	0	0	-5.4	0	49%	0
CC(NC(=O)C1c2ccccc2Oc2ccccc21)C1CCCO1 (stereo not drawn)	0	0	0	0	-5.72	0	67.9%	0
CCNC(=O)/C(C#N)=C/c1c(N2CCN(c3cccc(Cl)c3)CC2)nc2c(C)cccn2c1=O	0	0	0	0	0	0	-	-
Cc1cc(F)ccc1NC(=O)Cn1c(C)csc1=O	-	-	0	-	-	-	-	-
Cc1ccc(CNC(=O)C2CCCN2C(=O)Nc2ccccc2)cc1 (stereo not drawn)	0	0	0	0	0	0	-	-
NC(=O)C1CCCN(C(=O)c2ccc(NC(=O)c3cccs3)cc2)C1 (stereo not drawn)	-	-	0	-	-	-	-	-
Cc1ccc(-n2c(C)cc(=O)cc2C)c(C)c1	0	0	0	0	-5	0	34.1%	0
COc1ccccc1OCC(=O)Nc1ccc(S(=O)(=O)N2CCCCCC2)cc1	0	0	0	0	0	0	-	-
CCc1nnc(NC(=O)c2nc(S(=O)(=O)Cc3cccc(C)c3)ncc2Cl)s1	0	0	0	0	-6.1	0	30.3%	0
CC(C)(C)NC(=O)c1ccc(COc2ccccc2Br)o1	0	0	0	0	-6.3	0	0	0
O=C(Nc1ccc(S(=O)(=O)N2CCOCC2)cc1)c1ccc(Cl)cc1Cl	0	0	0	0	-6.4	0	43%	0
Cc1cccc(NC(=O)C2CCN(S(C)(=O)=O)CC2)c1C	-	0	0	0	-5.28	0	0	0
Cc1[nH]c2ccccc2c1N=Nc1c(C)n(C)n(-c2ccccc2)c1=O	0	0	0	0	-13.2	0	0	0
CCc1nnc(NC(=O)c2nc(S(=O)(=O)Cc3ccccc3)ncc2Cl)s1	0	0	0	0	0	0	-	-
CCSc1nnc([C@H](Cc2ccccc2)NC(=O)OC(C)(C)C)o1	0	0	0	0	-7.02	0	0	0
COc1ccc(OC)c(Nc2ccc(C(=O)O)cc2[N+](=O)[O-])c1	0	0	0	0	-6.7	0	0	0
